Inconclusive results are not listed. The source made the active and inactive calls. The calls were made as follows, unless noted: active = hit-call score of the fitted dose curve at least 0.9, where 1 is the maximum; inactive = score below 0.9.

Assay [1] is described as follows: ACEA_ER_80hr: ACEA Biosciences xCELLigence Real-Time Cell Analysis on Estrogen Receptor Agonism for Proliferation (AID 2282667; active = hit-call score of the fitted dose curve at least 0.9, where 1 is the maximum). Particulars: T47D proliferation, impedance (xCELLigence), 80 h. Summed up:
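T-47D cells monitored by electrical impedance (xCELLigence) with compound present throughout; 80 h timepoint, positive-direction fitting versus DMSO. Eight-point 1:4 dilutions from 100 uM final, duplicate plates.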

Assay [2] can be described thus: APR_HepG2_CellCycleArrest_24hr: Apredica 24-hour HepG2 Assay for Cell Cycle Arrest (AID 2282905).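 Also: cell cycle arrest scored as ratio of 2N to 4N nuclear DNA content.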 The conditions noted are these: imaging, actives raise or lower the signal. A digest of the protocol:
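After 24 h exposure at 0.39–200 uM in 0.5% DMSO, fixed cells received Hoechst 33342 staining. Imaging quantified per-nucleus DNA content; gain or loss fitted against DMSO controls.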

The nature of assay [3]: APR_HepG2_NuclearSize_24hr: Apredica 24-hour HepG2 Assay for Nuclear Size (AID 2282907). Particulars: high-content imaging, actives raise or lower the signal. Summed up:
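Nuclear size from Hoechst 33342-stained, formaldehyde-fixed HepG2 nuclei imaged by high-content microscopy, after 24 h dosing at ten concentrations from 0.39 to 200 uM in 0.5% DMSO; gain or loss relative to DMSO baseline.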

Assay [4] in a line: APR_HepG2_CellLoss_24hr: Apredica 24-hour HepG2 Assay for Cell Loss (AID 2282908).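 As to AC50: fit in both directions so a hit may be cell loss or gain.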 Particulars: high-content imaging. A digest of the protocol: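 Nuclei stained with Hoechst 33342 after formaldehyde fixation (3.7%) were imaged at 20x to count cells. Exposure lasted 24 hr, at ten concentrations from 0.39 to 200 uM in duplicate, with 0.5% v/v DMSO. Fit bidirectional, relative to DMSO.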

The nature of assay [5]: APR_HepG2_MicrotubuleCSK_24hr: Apredica 24-hour HepG2 Assay for Microtubule CSK Stabilty (AID 2282909). Particulars: HepG2 microtubule cytoskeleton imaging, actives raise or lower the signal. Summed up:
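Fixed HepG2 cells were stained for alpha-tubulin and imaged after 24 hr exposure to ten concentrations spanning 0.39–200 uM in 0.5% DMSO. Signal change was fitted in both directions relative to DMSO; taxol was the positive control.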

Assay [6] in a line: APR_HepG2_MitoticArrest_24hr: Apredica 24-hour HepG2 Assay for Mitotic Arrest (AID 2282910). Particulars: high-content imaging, actives raise or lower the signal. Summed up:
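Treatment lasted 24 hr in the human HepG2 line at 0.39–200 uM, solvent held at 0.5% DMSO. Fixed cells were stained with Hoechst 33342 and anti-phospho-histone H3, imaged at 20x, and analysed by gain- or loss-of-signal fitting against DMSO.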

Assay [7] is described as follows: APR_HepG2_MitoMembPot_24hr: Apredica 24-hour HepG2 Assay for Mitochondrial Membrane Potential (AID 2282911). The conditions noted are these: imaging, actives raise or lower the signal. A digest of the protocol:
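HepG2 cells exposed 24 h to 0.39–200 uM compounds in duplicate, 0.5% v/v DMSO final. MitoTracker Red CMXRos 250 nM loaded 30 min before formaldehyde fixation; high-content imaging at 20x, bidirectional fit versus DMSO.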

The nature of assay [8]: APR_HepG2_MitoMass_24hr: Apredica 24-hour HepG2 Assay for Mitochondrial Mass (AID 2282912). The conditions noted are these: high-content imaging, actives raise or lower the signal. Summed up: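 Endpoint is MitoTracker Red CMXRos (250 nM, 30 min, pre-fixation) intensity from 20x high-content imaging, nuclei located by Hoechst. Human HepG2 cells received ten concentrations from 0.39 to 200 uM in 0.5% DMSO for 24 hr, duplicate wells. Bidirectional fit relative to DMSO.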

Assay [9] is described as follows: APR_HepG2_p53Act_24hr: Apredica 24-hour HepG2 Assay for p53 Activation (AID 2282913).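 Also: p53 protein immunofluorescence averaged per cell in HepG2 with Hoechst nuclei.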 The conditions noted are these: high-content imaging, actives raise or lower the signal. Summed up:
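HepG2 cells exposed 24 h to compounds at 0.39–200 uM in duplicate, 0.5% v/v DMSO final; fixed, permeabilized, stained with anti-p53 antibody and Hoechst 33342; fluorescence imaging; bidirectional curve fit versus DMSO.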

A short description of assay [10]: APR_HepG2_CellCycleArrest_72hr: Apredica 72-hour HepG2 Assay for Cell Cycle Arrest (AID 2282914). Particulars: high-content imaging, actives raise or lower the signal. Summed up: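 HepG2 cells exposed 72 h in duplicate to 0.39–200 uM compound, 0.5% DMSO final. Formaldehyde-fixed, Hoechst 33342-stained nuclei imaged at 20x, six fields per well; DNA content per valid cell quantified by cell-cycle image analysis, bidirectional fit versus DMSO.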

For the compound `NCC1(Cc2noc(=O)[nH]2)CCCCC1`, the call in assay [1], in assay [2], in assay [3], in assay [4], in [5] and in assay [6] was inactive. Moreover, the call in [7], in assay [8], in [9] and in assay [10] was inactive.
As a reminder, the AC50 is the midpoint of the concentration-response curve, whichever way the signal moves. With `O=c1[nH]cc(F)c(=O)[nH]1`, the result in assay [1], in assay [3], in assay [4], in [5], in assay [6] and in [7] was inactive. Besides, the call in assay [8] and in assay [9] was inactive. The AC50 was 1.06 µM (active) in assay [2] and 1.52 µM (active) in [10].
Take `CNCc1cc(F)ccc1Oc1ccc(Cl)c(Cl)c1`: the call in [1], in assay [2], in assay [5] and in assay [10] was inactive. The AC50 in assay [3] was 54.7 µM (active); in assay [4], 101 µM (active); in assay [6], 31.4 µM (active); in assay [7] it was 109 µM (active); in assay [9] it was 52.4 µM (active).
In the case of `Oc1ccc2c(c1)OC[C@@H](N1CCC(O)(c3ccc(F)cc3)CC1)[C@H]2O`, the outcome in [1], in [2], in assay [3], in [4], in [5] and in assay [6] was inactive. Further, the outcome in [8], in assay [9] and in [10] was inactive. For the same compound, in assay [7], the AC50 is 58.7 µM (active).
In the case of `CCOC(=O)CCC(=O)OCC`, the result in [1], in assay [2], in assay [3], in assay [4], in assay [5] and in assay [6] was inactive. The compound was called inactive in assay [7], in assay [8], in [9] and in assay [10].
`Cc1ccc(C)c(O)c1C`: the result in assay [1], in assay [2], in [3], in assay [4], in assay [5] and in assay [6] was inactive. For the same compound, the compound was called inactive in assay [7], in assay [8] and in assay [9]. Moreover, the AC50 in assay [10] is 12 µM (active).
For the compound `C=CCc1ccc(O)c(OC)c1`, the compound was called inactive in [1], in assay [2], in [3], in assay [4], in assay [5] and in assay [6]. In addition, the call in assay [7], in assay [9] and in assay [10] was inactive.
As to `CCCCCCCCCCCCCCCCCC(=O)O`, in [1], the AC50 is 2.04 µM (active). Further, the call in [2], in assay [3], in assay [4], in assay [5], in [6] and in [7] was inactive. In addition, the outcome in [8], in assay [9] and in assay [10] was inactive.
As to `CCCCc1ccc2c(n1)[C@@H](c1ccc(OC)cc1C[C@H](C)C(=O)O)[C@H](C(=O)O)[C@H]2c1ccc2c(c1)OCO2`, the compound was called inactive in assay [1], in [2], in [3], in assay [4], in assay [5] and in [7]. The compound was classed as inactive in assay [9] and in [10].
As to `Cc1nc(-c2ccc3c(c2)CCN(CCC2CCC(NC(=O)/C=C/c4ccc(F)cc4)CC2)CC3)no1` (stereo unspecified), the compound was called inactive in assay [1], in assay [2], in [3], in assay [4], in assay [6] and in [7]. In addition, the call in [8], in assay [9] and in [10] was inactive.
On to `C[Si]1(C)O[Si](C)(C)O[Si](C)(C)O[Si](C)(C)O1`, for which the result in assay [1], in assay [2], in assay [3], in [4], in assay [6] and in assay [7] was inactive. Also, the outcome in [8], in [9] and in [10] was inactive.
Consider `OC[C@@H](O)[C@@H](O)[C@H](O)[C@H](O)CO`, for which the compound was called inactive in assay [1], in assay [2], in [3], in assay [4], in [6] and in assay [7]. For the same compound, the call in assay [8], in assay [9] and in assay [10] was inactive.
For the compound `C=CCOC(=O)c1ccccc1C(=O)OCC=C`, the compound was called inactive in [1], in assay [2], in [3], in assay [4], in assay [5] and in assay [7]. In addition, the compound was classed as inactive in assay [9] and in assay [10].
For the compound `Clc1cc(Cl)c(Cl)cc1Cl`, the result in assay [1], in assay [2], in assay [3], in assay [4], in [6] and in [7] was inactive. Moreover, the compound was called inactive in assay [8], in assay [9] and in [10].
Take `CC1=C(/C=C/C(C)=C/C=C/C(C)=C/CO)C(C)(C)CCC1`: the call in assay [1], in [2], in assay [3], in assay [5] and in assay [7] was inactive. The half-maximal activity concentration (AC50) was 90.6 µM (active) in assay [4], 85.8 µM (active) in [9] and 56.3 µM (active) in assay [10].
`CCCCCCC(=O)OCC`: the call in assay [1], in [2], in assay [3], in assay [4], in [5] and in assay [7] was inactive. Moreover, the outcome in [9] and in [10] was inactive.
For the compound `Nc1ccc2c(c1)C(=O)c1ccccc1C2=O`, the outcome in [1], in [2], in [3], in assay [4], in [5] and in assay [7] was inactive. The compound was classed as inactive in [9]. In addition, the AC50 in [10] was 16.1 µM (active).
Take `Cc1cc(=O)[nH]c(=S)[nH]1`: the outcome in assay [1], in assay [2], in [3], in [4], in assay [6] and in assay [7] was inactive. In addition, the compound was classed as inactive in [8], in [9] and in assay [10].
As to `Cc1cccc([N+](=O)[O-])c1C`, the outcome in assay [1], in assay [2], in [3], in [4], in assay [5] and in assay [7] was inactive. Also, the outcome in assay [9] and in [10] was inactive.
Regarding `Nc1ccc(S(=O)(=O)c2ccc(N)cc2)cc1`, the compound was called inactive in assay [1], in assay [2], in assay [3], in assay [4], in assay [5] and in assay [7]. For the same compound, the call in assay [8], in [9] and in [10] was inactive.
`COc1cc(-c2nc(NC(=O)c3cc4cc(C)cc(C)c4n3CC(=O)O)sc2CCC2CCCCC2)c(OC)cc1Cl`: the compound was classed as inactive in assay [1]. Further, the AC50 in assay [2] is 38.6 µM (active); in assay [3] it was 61.4 µM (active); in [4], 29.3 µM (active); in assay [6], 35.1 µM (active); in assay [7], 15 µM (active); in assay [8], 14.4 µM (active). For the same compound, the half-maximal activity concentration (AC50) in assay [9] is 43.4 µM (active); in assay [10], 23.4 µM (active).
In the case of `Cc1ccc(C(C)C)c(O)c1`, the outcome in assay [1], in [2], in assay [3], in assay [4], in assay [5] and in assay [7] was inactive. Further, the outcome in assay [9] and in assay [10] was inactive.
For `Cc1cccc(C)c1O`, the result in assay [1], in assay [2], in [3], in assay [4], in assay [5] and in assay [7] was inactive. The result in assay [8], in assay [9] and in [10] was inactive.

Values taken from PubChem BioAssay (EPA / NIEHS).
